Compounds without any hit were thinned out: in the full panel of roughly 83,000, 20% have a hit.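 96-well plates, one dose, 48 hours. Percent growth reported; active if below 10.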 Values without a mark were called inactive. Calls of active or inactive are those of the source.
Legend:
Test in all cases: NCI-60 one-dose screen, 48 h (100 = growth as untreated, 0 = no growth, -100 = all killed)
Details in all cases: 10 µM unless noted
[1] = system: SK-MEL-2 melanoma
[2] = system: EKVX NSCLC
[3] = system: SN12C renal
[4] = system: UO-31 renal
[5] = system: TK-10 renal
[6] = system: ACHN renal
[7] = system: CAKI-1 renal
[8] = system: A498 renal
[9] = system: CCRF-CEM leukemia
[10] = system: MOLT-4 leukemia
[11] = system: SR leukemia
[12] = system: RPMI-8226 leukemia
[13] = system: OVCAR-8 ovarian
[14] = system: OVCAR-5 ovarian
[15] = system: OVCAR-4 ovarian
[16] = system: SK-OV-3 ovarian
[17] = system: IGROV1 ovarian
[18] = system: OVCAR-3 ovarian
[19] = system: HS 578T breast
[20] = system: NCI/ADR-RES ovarian

SMILES	growth [1]	growth [2]	growth [3]	growth [4]	growth [5]	growth [6]	growth [7]	growth [8]	growth [9]	growth [10]	growth [11]	growth [12]	growth [13]	growth [14]	growth [15]	growth [16]	growth [17]	growth [18]	growth [19]	growth [20]
COc1cnccc1-c1nc2ccc3[nH]ncc3c2c2c1CCCC2	81.2%	18.2%	62.4%	29.4%	60.7%	37.6%	18%	13.2%	16.4%	28.2%	8.78% (active)	61.6%	69.1%	74.8%	85.9%	41.9%	33.4%	84.3%	-1.02% (active)	64.2%
CC[C@@]12C=CCN3CC[C@]4(c5cc(NC(=O)COc6cc(OCC(=O)Nc7cc8c(cc7OC)N(C)[C@H]7[C@@](O)(C(=O)OC)[C@H](OC(C)=O)[C@]9(CC)C=CCN%10CC[C@]87[C@@H]%109)cc7oc(-c8ccccc8)cc(=O)c67)c(OC)cc5N(C)[C@@H]4[C@](O)(C(=O)OC)[C@H]1OC(C)=O)[C@H]32	85.1%	56.8%	49.4%	75.9%	42.8%	85.4%	46.8%	58.6%	13.6%	13.1%	10.6%	8.92% (active)	28.8%	30.2%	28.8%	23.5%	-70% (active)	-26.8% (active)	39.4%	95.5%
Cn1c(COC(=O)NCCc2ccccn2)nc2c(N3CCOCC3)nc(Cl)nc21	26.7%	14.9%	-41.5% (active)	-99.3% (active)	-72.2% (active)	-100% (active)	-78.9% (active)	51.9%	-9.98% (active)	0.583% (active)	3.5% (active)	-22.7% (active)	4.96% (active)	-65% (active)	-59.3% (active)	90.3%	-92.3% (active)	-88% (active)	-25% (active)	18.9%
CC(=O)NCCCS(=O)(=O)O	101%	98.6%	88.3%	83.9%	102%	98.2%	88.5%	93.4%	106%	104%	101%	113%	104%	100%	107%	103%	108%	108%	83.4%	101%
O=C(O)c1cn(C2CC2)c2cc(N3CCN(C(=O)C[n+]4cccc5ccccc54)CC3)c(F)cc2c1=O	72.5%	102%	33.1%	67.1%	100%	61%	81.3%	99.4%	-37.5% (active)	5.51% (active)	15.6%	61.1%	74.1%	100%	54.5%	106%	92.7%	51.1%	84.9%	93.8%
O=C(Nc1ccc2ncnc(Nc3ccc(Oc4cccc(F)c4)c(Cl)c3)c2c1)c1ccc(CNCCO)cc1	94.2%	47.9%	48.6%	73.9%	57.1%	28.8%	55.4%	71.6%	-19.9% (active)	-0.727% (active)	5.98% (active)	6.61% (active)	31.5%	78.1%	7.6% (active)	29.5%	9.12% (active)	45.7%	51.3%	76.9%
CN1CCN(c2ccc(NC3=C(Cl)C(=O)c4ncccc4C3=O)cc2C#N)CC1	78.8%	36.4%	25.5%	-34.9% (active)	85.4%	-96.1% (active)	0.744% (active)	79.7%	-19.9% (active)	-10.8% (active)	3.52% (active)	37.7%	26.8%	73.5%	-97.7% (active)	86.3%	-29.1% (active)	-63.7% (active)	61.4%	73.1%
CCCc1cc2c(cc1Br)OCO2	98%	94.4%	97.3%	95%	100%	105%	104%	98.6%	96.5%	110%	111%	113%	96.1%	96.5%	114%	103%	111%	113%	99.8%	98.5%
CN(Cc1ccccc1)c1nc(Cl)c(C2CC(c3ccc(Cl)cc3)=Cc3[nH][nH]c(=O)c32)s1 (stereo not given)	99.7%	99.6%	89.4%	69.2%	99.1%	93.5%	86.2%	111%	106%	96.3%	94.2%	92.5%	94.5%	97.5%	116%	101%	88.1%	95%	96.4%	89.6%
Fc1ccc(C2CC(c3cccc(Nc4ccncc4)c3)=NN2c2ccc(Cl)cc2)cc1 (stereo not given)	101%	84.7%	68.5%	52.9%	84.6%	75.6%	43.6%	78%	42.6%	24%	4.4% (active)	28%	22.6%	88.8%	60.7%	80.9%	44.3%	67.8%	79.9%	66.8%
COc1ccc(-c2nc(N=Nc3c(O)[nH]c4ccccc34)nc(N3CCOCC3)c2C#N)cc1	77.9%	74.5%	73.3%	84.8%	71.5%	25%	43.3%	67.4%	75.5%	80.8%	41.7%	60.2%	44.2%	81.9%	59.5%	66.8%	87.8%	67.4%	47.5%	59.7%
Clc1ccc(N2N=C(c3cccc(Nc4ccncc4)c3)CC2c2ccc(Br)cc2)cc1 (stereo not given)	94.7%	77.9%	54.3%	43.2%	62.3%	2.34% (active)	27.3%	71.6%	3.27% (active)	-0.295% (active)	1.87% (active)	-2.67% (active)	-18.7% (active)	77.8%	0.0501% (active)	85.7%	3.01% (active)	37.7%	60.5%	39.6%
CC(C)[N+](C)(CCOC(COc1ccccc1)COc1ccccc1)C(C)C	87.1%	79.1%	64.8%	88.8%	94.1%	105%	105%	60%	87.7%	98.2%	91.5%	49.3%	104%	104%	78.6%	105%	76.6%	75.4%	105%	107%
COc1cccc(CCC(=O)c2cc3c(N)c(C(=O)Nc4ccccc4)sc3nc2C)c1	42.3%	45.4%	35%	34.8%	70.9%	56.3%	28.4%	9.88% (active)	29.7%	22.2%	16.2%	43.8%	60.2%	48.6%	53.9%	56.8%	34%	18%	21.5%	12.2%
O=c1[nH]nc(-c2ccc(Br)cc2)cc1Cc1ccc(O)cc1	107%	51.7%	90.5%	77.3%	139%	105%	98.1%	103%	-9.56% (active)	17.9%	-29.1% (active)	53.8%	92.7%	106%	97.6%	92.9%	82.4%	92.4%	64.1%	71%
CCn1cc(C2NC(=O)c3ccccc3N2)c2cccc(C)c21 (stereo not given)	2.54% (active)	29.4%	23.9%	38.7%	33.6%	26.8%	32.6%	-17.4% (active)	-3.39% (active)	10.9%	-18.2% (active)	6.81% (active)	7.03% (active)	19.6%	25.7%	32.9%	14.4%	-44.9% (active)	7.22% (active)	8.25% (active)
COc1ccc(-c2nc(SCCC(C)C)nc(N/N=C(/C)c3ccc(C)cc3)c2C#N)cc1	106%	90.8%	75%	66%	107%	89.6%	83.2%	99.4%	94.4%	88.3%	91.2%	88%	88.1%	85.4%	103%	95.7%	84.7%	102%	85.1%	89.8%
O=C(O)CNC(=O)CN1C(=O)c2ccccc2C1=O	114%	103%	99.1%	86.3%	104%	103%	95.9%	104%	81.1%	91.8%	102%	101%	94.4%	101%	115%	90.7%	107%	116%	113%	104%
COc1ccc(C(=O)/C=C/c2c(OC)cc(OC)cc2OC)c(OC)c1	-9.11% (active)	59.1%	28.8%	31.8%	44.3%	26.9%	-1.02% (active)	13.8%	9.01% (active)	33.6%	23.1%	13%	25.9%	31.5%	79.1%	10.9%	40.3%	-33.3% (active)	54.1%	-21.9% (active)
CCCCCCCCCCCCCCCC(=O)OC[C@@]1(O)C[C@@]23CC[C@@H]4C(C)(C)CCC[C@@]4(C)[C@@H]2CC[C@H]1C3	105%	109%	93.6%	84.7%	100%	106%	74.2%	97.7%	43.2%	57.3%	22.9%	81.9%	92.3%	108%	97.7%	113%	107%	103%	98.9%	102%
COc1nc(N)nc(-n2c(-c3ccc(C)cc3)nc3ccccc32)c1NCc1ccc(C)cc1	99.9%	94.9%	90%	59.9%	98.4%	93.7%	40.7%	80.7%	94.5%	83.3%	80.5%	81.2%	94.1%	88.5%	95%	110%	80.1%	111%	83.6%	90.1%
CC(=O)O[C@H]1CC[C@@]2(C)[C@@H](CC[C@@H]3[C@@H]2CC[C@@]2(C)[C@H]3CC[C@]2(O)C(C)=O)C1	117%	87.1%	96.4%	92.7%	99.2%	88.6%	99.3%	90%	98.9%	97.6%	91.8%	88.1%	109%	97.7%	102%	103%	99.7%	108%	97.2%	96%
C/C(=C(/c1ccccc1)c1ccc(OCC(O)CNCCN2CCOCC2)cc1)c1ccccc1 (stereo not given)	94.9%	82.8%	76.1%	69.2%	73.5%	81.4%	67.9%	79.9%	56.5%	41%	0.691% (active)	20.4%	78.2%	76.2%	70.3%	95.4%	63.3%	77.9%	70.5%	80.2%
COc1cc(/C=N/NC(=O)c2ccccc2Nc2cccc(C(F)(F)F)c2)ccc1O	136%	79.5%	96.5%	74.8%	126%	103%	116%	76.9%	-41.6% (active)	-76.2% (active)	-66.4% (active)	78.3%	93.9%	89.2%	50%	69.6%	111%	80.6%	106%	75.4%
COc1cc(NCC(C)(O)CN(CC(C)C)CC(C)C)c2nc(C)ccc2c1 (stereo not given)	96.8%	91.5%	81%	54.5%	119%	79%	67.7%	56.5%	85.4%	80.7%	87.7%	68.6%	86.9%	89.5%	23.2%	98.6%	73.4%	24.8%	83.9%	79.6%
Cc1ccc(C(c2c(O)c3cc(Br)ccc3[nH]c2=O)c2c(O)c3cc(Br)ccc3[nH]c2=O)cc1	90.2%	71.2%	94.5%	59.5%	106%	73.5%	76.5%	79.6%	80.3%	66.6%	97.3%	73.2%	96%	104%	81.7%	86.1%	89.6%	86.7%	82.4%	101%
O=c1[nH]nc(-c2ccc(Cl)cc2)cc1Cc1cccc([N+](=O)[O-])c1	174%	39.8%	89.1%	71.7%	147%	98.3%	80.8%	106%	-7.68% (active)	5.84% (active)	-44.9% (active)	51.6%	101%	107%	80%	88.8%	82.4%	101%	49.1%	101%
Cc1c2c(cc[n+]1Cc1ccccc1)c1ccc(OCc3ccccc3)cc1n2Cc1ccccc1	-36% (active)	-28.8% (active)	-86.6% (active)	-18.2% (active)	11.8%	8.54% (active)	-5.76% (active)	-34.5% (active)	-16.2% (active)	-51% (active)	-52.5% (active)	-21.6% (active)	-70.9% (active)	13.5%	-3.79% (active)	7.67% (active)	-65.1% (active)	-97.1% (active)	-35.9% (active)	65%
COc1ccc(C2CC(c3cccc(Nc4ccncc4)c3)=NN2c2cc(Cl)cc(Cl)c2)cc1 (stereo not given)	91.1%	81.9%	70.8%	53.7%	63.2%	51.7%	33.3%	95.7%	7.35% (active)	-2.82% (active)	2.77% (active)	14.9%	-31.8% (active)	82.5%	28.2%	75%	17.3%	49%	56.7%	66.8%
COc1cc(NCCCN(CC(C)C)CC(C)C)c2ncccc2c1	91.8%	84.5%	88.2%	81.4%	102%	80.7%	92.4%	79.2%	87.5%	103%	84.9%	78%	94.5%	114%	17.2%	90.1%	80.3%	69.5%	92.3%	79.8%
